# Assay outcomes deposited in PubChem by National Center for Advancing Translational Sciences (NCATS).
# Shiga inhibitor – A qHTS for Small Molecule Inhibitors of Shiga Toxin. Vero cells, Shiga toxin protein synthesis inhibition reporter. inhibition, % at 38.7 µM. actives 9.2% (n = 290,000); in the data active means inhibition mostly above about 28%, no sharp cut-off; inactive means mostly below about 43%
# HCV inh – qHTS Assay for Inhibitors of Hepatitis C Virus (HCV) | Huh7.5.1 HCVcc-Cre infection, luciferase reporter, 44 h | actives 3.4% (n = 340,000) | Potency, µM (doses to about 41.8 µM), usual class: inhibitors
#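 Reporter virus HCVcc-Cre (~0.5 moi) infects cells exposed to compound; seeding density 1,000 cells/well with 4 h settling beforehand. Luminescence, 15 sec read, taken 44 h post-infection following a 15 min RT substrate incubation.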
# Cycloheximide cs – Cycloheximide Counterscreen for Small Molecule Inhibitors of Shiga Toxin; cell reporter, cycloheximide protein synthesis inhibition counterscreen; max response, %; actives 12% (n = 300,000); AID 2314, 2010; in the data active means max response mostly above about 13%, no sharp cut-off; inactive means mostly below about 14%; further: read at 38.3 µM for the half of the compounds with a filed dose
# Pf growth 48h – Primary qHTS for delayed death inhibitors of the malarial parasite plastid, 48 hour incubation; P. falciparum luciferase growth in erythrocytes, 48 h; Potency, µM (top dose mostly 28.7 µM), usual class: inhibitors; actives 5.9% (n = 310,000); AID 504832, 2011
#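 In quantitative HTS format, infected erythrocytes bearing luciferase-reporter parasites were treated for a single generation at 37 C. Luminescence after adding detection reagent served as the growth measure.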
# AMA1-RON2 inh – qHTS for Inhibitors of AMA1-RON; Towards Development of Antimalarial Drug Lead: Primary Screen; AlphaScreen AMA1-biotinylated RON2 peptide binding; Potency, µM (highest dose often 58.2 µM), usual class: inhibitors; actives 0.2% (n = 360,000); AID 720542, 2013; further: nearly all actives have a fitted effect of over 45% in size
#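 AMA1 (3D7) with his tag at 25 nM final met compounds first, then biotinylated RON2 peptide at 25 nM; detection used donor plus acceptor beads, 10 µg/mL apiece, read by AlphaScreen after 30 min at room temperature.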
# Pf growth 96h – Primary qHTS for delayed death inhibitors of the malarial parasite plastid, 96 hour incubation | Potency, µM (series often up to 28.7 µM), hits mostly inhibitors | P. falciparum luciferase reporter growth, 96 h | actives 6.9% (n = 320,000)
#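 Parasite growth measured via integrated firefly luciferase reporter in P. falciparum. Infected erythrocytes at 2% hematocrit, 0.05% parasitemia final were treated 96 hours at 37 C under 5% CO2, and luminescence was read.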
# Numbers stand for hits; 0 = inactive; ? = inconclusive; - = not tested or not shown; [ ] = remark or other dose. In the library only some 21% were active in any assay of this set; here they are far more common. Unless noted, the call rests on the fitted dose curve; in most records, active means well fitted curve in the direction sought with a large enough effect; inconclusive means small, poorly fitted or top-dose-only effect, or another doubt; inactive means no such curve, though single readings can be large; an effect the other way counts as inactive or inconclusive.
SMILES,Shiga inhibitor,HCV inh,Cycloheximide cs,Pf growth 48h,AMA1-RON2 inh,Pf growth 96h
CC(=O)Nc1ccc(NC(=O)CN(c2cccc(C(C)=O)c2)S(C)(=O)=O)cc1,0,0,0,0,0,0
COC(=O)c1ccc(CSc2nc3c(cnn3-c3ccc(C)cc3)c(=O)[nH]2)o1,0,0,0,0,0,0
Cc1ccccc1S(=O)(=O)NC(=O)C1(C)CCN1C(=O)CCc1cccs1 (stereo not given),-,-,-,-,0,-
CCOc1ccc(NS(=O)(=O)c2ccc(C)c(C(=O)NCCCn3ccnc3)c2)cc1,0,0,0,?,0,0
Nc1nc(-c2cccs2)c(CC(=O)O)s1,0,0,0,0,0,0
O=C(N1CCN=C1SCc1cccnc1)C12CC3CC(CC(C3)C1)C2,0,0,0,15µM,0,0
CC(=O)Oc1ccc(/C=C2/CCc3ccccc3C2=O)cc1,0,0,16,0,0,0
O=C(Nc1ccc(Oc2c(F)c(F)c(F)c(F)c2F)cc1)OC1CCN2Cc3ccccc3N=C12 (stereo not given),0,3.16µM,0,?,0,2.62µM
CCNC(=O)c1ccc(-n2nc(C(F)(F)F)c3c2CCCC3)cc1,0,0,0,15µM,0,7.4µM
C/C(=N/OC(=O)c1c(-c2ccccc2Cl)noc1C)c1cnccn1,0,0,0,0,0,?
CSCCNC(=O)C1(C)CCN1C(=O)CCc1ccccc1 (stereo not given),-,-,-,-,0,-
CCOC(=O)N1CCN(C(=O)c2cccc(N3C(=O)NC4CC3(C)Oc3ccccc34)c2)CC1 (stereo not given),0,0,0,0,0,1.9µM
O=C(N/N=C/c1ccc[nH]1)c1cc2ccccc2cc1O,78,?,31,?,0,0
COC(=O)c1c(N)n(Cc2ccc(OC)cc2)c2nc3ccccc3nc12,0,?,0,?,0,0[5.75 µM]
O=S1(=O)[C@H]2C[C@@H]3C=C[C@]2(CN1Cc1ccc(C(F)(F)F)cc1)O3,0,0,0,0,0,?
Cc1ccc(NC(=O)c2c(Cl)n(C)c3ccccc23)cc1,0,?,30,0,0,0
COc1ccc(NC(=O)C(=O)NCC2CCCN2S(=O)(=O)c2cc(C)ccc2C)cc1 (stereo not given),-,?,-,?,0,?
O=C(Nc1cccnc1)c1cc(Br)c(Br)s1,-,0,-,?,0,12µM
C[C@@H]1C(c2cccc(Cl)c2)=NN(c2ccc(Br)cc2)[C@H]1C(=O)N1CCOC1=O,0,?,0,-,0,-
O=C(NNC(=O)c1ccccc1Cl)c1ccncc1,0,0,0,0,0,0
COc1cc(-c2[nH]ncc2CN2CCN(c3cccc(C)n3)CC2)cc(OC)c1OC,0,11µM,0,9.3µM,0,4.1µM
COc1ccc(-c2cc(C(=O)NC3CCCC3)no2)cc1,93,0,18,0,0,0
N#CCSCC(=O)Nc1ccccc1,0,0,20,0,0,0
Cc1cc(-c2ccccc2)nc(N/N=C/c2cccnc2)n1,0,?,0,0,0,?
Cn1c(/C=C/c2ccc(Cl)cc2)nc2ccccc2c1=O,46,0,24,0,0,?
SMILES,Shiga inhibitor,HCV inh,Cycloheximide cs,Pf growth 48h,AMA1-RON2 inh,Pf growth 96h
CCCCSc1cc(C)nc(N)n1,54,0,31,0,0,0
O=C(O)c1cccc(N2CCCC2)c1,0,0,0,0,0,9.3µM
CC(C)CNC(=S)Nc1ccccc1F,0,0,0,0,0,?
OCC[C@@H]1C[C@H](O)[C@@H](O)[C@]2(OCCc3ccccc32)O1,0,0,0,0,0,0
Cn1c(=O)c2c(nc(N3CCNCC3)n2Cc2ccccc2Cl)n(C)c1=O,0,0,0,0,0,0
O=C(Nc1nc2cc(Cl)ccc2s1)C1CCCN(S(=O)(=O)c2cccc3cccnc23)C1 (stereo not given),0,11.2µM,0,-,0,11.7µM
